About 83,000 compounds went through this panel and 20% of them were active in at least one assay; those are over-represented in the sample as a whole.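 In brief: 96-well plates, 48 h treatment, single concentration, percent growth endpoint.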 Unmarked numbers belong to inactive results. The calls were made as follows: active = growth percent below 10; inactive = the rest.

This test deals with A498 renal. Put plainly: NCI-60 one-dose screen, 48 h (100 = growth as untreated, 0 = no growth, -100 = all killed). As to conditions: 10 µM unless noted.
As for `O=C(CCl)Oc1ccc([N+](=O)[O-])cc1`, the growth was 133%.

For the molecule `Clc1cccc(Cl)c1CSc1nc2ccccc2n2cccc12`, the growth was 115%.

In the case of `Cc1cccnc1NC1OC(=O)c2ccccc21` (stereo not drawn), the growth is 94.7%.

Take `COc1cc(OC)c(NC(=O)C(Sc2nc(C)cc(C)c2C#N)c2ccccc2)cc1Cl` (stereo not drawn): the growth is 111%.

For `COc1ccc(/C=N/NC(=O)COCC(=O)N/N=C/c2ccc(OC)cc2)cc1`, the growth is 85.6%.

Consider `Nc1ccccc1SC1CC(=O)N(c2ccc(Cl)c(Cl)c2)C1=O` (stereo not drawn), for which the growth was 84.8%.

Take `CC(C)c1ccccc1NC(=O)N1CCC(C(C)C)CC1`: the growth was 99.3%.

Consider `FC(F)(F)c1cc(NC2=NCCN=C(Nc3cc(C(F)(F)F)cc(C(F)(F)F)c3)SS2)cc(C(F)(F)F)c1`, for which the growth is 58%.

As for `CC(CCC#N)(CCC#N)C(=O)c1ccccc1`, the growth was 89.9%.

As for `CCCCCCCCNC(=O)C(C)C`, the growth is 81.5%.

For the molecule `CCCCCCCCCCCCCCCCCC(=O)NCCNC(=O)CCCCCCCCCCCCCCCCC`, the growth was 101%.

For the molecule `C=CCC(OC(C)=O)c1ccc(C(C)C)cc1` (stereo not drawn), the growth is 87.3%.

With `CC(=O)c1cc(O)ccc1O`, the growth is 90.6%.

With `CCCNS(=O)(=O)c1ccc(Cl)cc1`, the growth is 98.9%.

On to `S=c1nc(-c2ccccn2)c(-c2ccccn2)n[nH]1`, for which the growth was 119%.

For `CCOc1ccc(C(=O)NCC(C)C)cc1`, the growth is 92.1%.

Take `O=C(O)c1cccc(-n2ncc(Cl)c(Cl)c2=O)c1`: the growth is 113%.

Consider `Cn1/c(=N\N=C\c2ccccc2OCCO)sc2ccccc21`, for which the growth is 103%.

The values above are taken from PubChem BioAssay (NCI).
